Assay results taken from PubChem BioAssay (EPA / NIEHS).
Inconclusive results are not listed. Calls of active or inactive are those of the source. The calls were made as follows: active = hit-call score of the fitted dose curve at least 0.9, where 1 is the maximum; inconclusive = response in the unintended direction; inactive = score below 0.9.

test system: not listed separately; assay: ATG_GAL4_TRANS: Attagene TRANS-FACTORIAL HepG2 Assay for GAL4 (Internal Marker) (AID 2282976); details: HepG2 Attagene TRANS GAL4 internal marker reporter
How it was run: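 First, HepG2 cells were transfected with reporter units under GAL4-UAS control. Next, they were treated with chemical for 24 h. Finally, RNA was reverse-transcribed, PCR-amplified, FAM-labelled and resolved by capillary electrophoresis, with induction scored against DMSO.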

outcome, inactive:
C[Si](C)(C)O[Si](C)(C)C
COC(=O)c1ccc([N+](=O)[O-])cc1
c1ccc2[nH]cnc2c1
CC(C)(N=C=O)c1cccc(C(C)(C)N=C=O)c1
CCC1(C)NC(=O)NC1=O (configuration not stated)
CC1C2CC(CC2C2CCCC(O)C2)C1(C)C (configuration not stated)
CC(C)CC(C)CC(O)CC(C)C (configuration not stated)
Cc1ccc(S(N)(=O)=O)cc1
CC(C)(CO)[C@@H](O)C(=O)NCCC(=O)O
CC1(C)COCN1
OCCCCC(O)CO (configuration not stated)
Cc1cc(=O)oc2cc(N(C)C)ccc12
CCOC(=O)C1OC1c1ccccc1 (configuration not stated)
CN(C)c1cccc(O)c1
C[Si]1(C)O[Si](C)(C)O[Si](C)(C)O1
COc1cc(Cl)c(OC)cc1N

target: Estrogen-related receptor gamma (Homo sapiens) (UniProt P62508); assay: ATG_ERRg_TRANS: Attagene TRANS-FACTORIAL HepG2 Assay for human Estrogen-Related Receptor gamma (ERRg) (AID 2282977); details: HepG2 Attagene TRANS reporter, ERRg transactivation;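 also: hits increase reporter signal over DMSO so potencies reflect activators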
How it was run: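 HepG2 cells transiently transfected with multiplexed GAL4-UAS reporter units and chimeric NR-Gal4 constructs were exposed to test chemicals for 24 h. Reporter mRNA was measured by RT-PCR, 6-FAM primer extension, HpaI digestion and capillary electrophoresis; gain-of-signal versus DMSO.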

Estrogen-related receptor gamma (Homo sapiens), sequence (P62508 whole entry, looked up, the tested form may be a part): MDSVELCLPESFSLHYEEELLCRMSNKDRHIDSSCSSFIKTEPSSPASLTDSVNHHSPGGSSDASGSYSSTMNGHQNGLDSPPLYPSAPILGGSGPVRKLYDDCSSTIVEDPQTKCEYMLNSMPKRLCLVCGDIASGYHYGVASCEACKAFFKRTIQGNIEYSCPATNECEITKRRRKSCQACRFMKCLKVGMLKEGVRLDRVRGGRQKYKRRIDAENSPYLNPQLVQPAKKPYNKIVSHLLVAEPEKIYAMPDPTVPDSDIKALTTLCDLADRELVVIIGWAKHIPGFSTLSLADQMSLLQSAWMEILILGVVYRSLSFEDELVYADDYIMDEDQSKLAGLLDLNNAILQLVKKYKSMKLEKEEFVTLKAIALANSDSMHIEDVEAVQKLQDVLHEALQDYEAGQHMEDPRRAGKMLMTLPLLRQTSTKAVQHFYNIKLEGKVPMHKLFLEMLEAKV

outcome, inactive:
CCCN(CCC)S(=O)(=O)c1ccc(C(=O)O)cc1
COC(=O)c1ccc([N+](=O)[O-])cc1
COC(=O)C=C(C)CCC=C(C)C
CC(C)(N=C=O)c1cccc(C(C)(C)N=C=O)c1
N#Cc1ccc(CC(=O)c2cccc(C(F)(F)F)c2)cc1
C[Si]1(C)O[Si](C)(C)O[Si](C)(C)O1
